According to PubChem BioAssay AID504329 (Southern Research Specialized Biocontainment Screening …, 2011):
In all, about 340,000 compounds went through this assay and about 1,000 (0.29%) were called active. These entries were drawn from the full list. Entries with a potency or affinity are not part of this list. Values without a mark were called inactive. No stated cut-off is given here; in the data, inconclusive means inhibition above about 27% without an active follow-up result; inactive means below that.

Test: NS1A inhibition, H1N1 influenza, cell based functional assay (AID 504329)
Conditions: percent inhibition, at 12.5 µM, hits give high values

SMILES	inhibition
CSc1ccc(CN(C)CC(=O)Nc2c(F)cccc2F)cc1	4.59%
CC(C)c1ccc(NC(=O)C2=NNC(=O)CC2)cc1	8.16%
O=C(CCCCC(=O)OCC1CCCO1)OCC1CCCO1 (stereo unspecified)	-25.2%
O=C1COc2ccccc2N1Cc1ccc(Cl)cc1	-6.96%
Cc1c[n+](C)ccc1CC1C([N+](=O)[O-])=C[N-]c2ncnn21 (stereo unspecified)	-6.38%
O=C(Cc1ccc(O)cc1)NCCNC(=S)NCc1ccccc1	-12.1%
O=c1oc2ccccc2cc1-c1ccccc1	-7.16%
O=Cc1c(-c2ccccc2)cc2oc3ccccc3cc1-2	10.8%
O=C(NCc1ccccn1)Nc1ccccc1Cl	-1.88%
Cc1ccc(NC(=O)C(NCc2ccccn2)c2ccccc2)cc1 (stereo unspecified)	-1%
CCOc1ccc(NC(=O)NCc2ccccn2)cc1	-5.82%
CCOc1ccc(NC(=O)CC(c2ccccc2)c2ccc(F)cc2)cc1 (stereo unspecified)	-2.67%
O=C(Cc1ccccn1)Nc1ccccc1	-8.73%
S=C(NCc1ccccn1)Nc1ccccc1Cl	-10.4%
Cc1cc(C)cc(NC(=O)c2ccc(S(=O)(=O)C(F)F)cc2)c1	15.2%
COC(=O)C(C)Sc1ccc2nnc(-c3ccccc3)n2n1 (stereo unspecified)	0.68%
COc1ccc(NS(=O)(=O)c2ccc3oc(SCc4ccc(F)cc4)nc3c2)cc1	-1.81%
O=C(O)c1cc(-c2cccs2)nn1-c1cccc(Cl)c1	-3.66%
CC(C)CCNC(=O)CSc1nnc(-c2ccc(S(=O)(=O)N3CCCC3)cc2)n1C	1.62%
O=C(CSc1n[nH]c(-c2cccs2)n1)NCCc1ccccc1	-3.95%
COCCN=c1scc(-c2ccco2)n1/N=C/c1ccc(O)c(O)c1O	13.4%
CN=c1scc(-c2cccs2)n1/N=C/c1ccc(O)c(O)c1O	28.1%
Cc1ccc(S(=O)(=O)N2CCN(C(=O)C3CCCC3)CC2)cc1C	-7.76%

SMILES	inhibition
CCCC(=O)NC(c1ccc(C(C)C)cc1)c1ccc2cccnc2c1O (stereo unspecified)	-11.7%
CCCCC(=O)NC(c1ccccc1)c1ccc2cccnc2c1O (stereo unspecified)	17.1%
CCCCC(=O)NC(c1ccc(N(CC)CC)cc1)c1ccc2cccnc2c1O (stereo unspecified)	11.6%
CCCC(=O)NC(c1ccc(Cl)cc1)c1ccc2cccnc2c1O (stereo unspecified)	-7.24%
CCCCC(=O)NC(c1ccc(C(C)C)cc1)c1ccc2cccnc2c1O (stereo unspecified)	-9.31%
CCCC(=O)NC(c1ccc(C)cc1)c1ccc2cccnc2c1O (stereo unspecified)	4.97%
CCc1cc(C(=O)N2CCCC(C(=O)c3ccc(Oc4ccccc4)cc3)C2)n(C)n1 (stereo unspecified)	-0.31%
COc1ccc(NC(=O)c2ccc(NC(=O)CN(C)CC(=O)Nc3c(C)cccc3C)cc2)cc1	-7.57%
C/C=C\C=C\C(=O)N1CC2(CC(c3cccc(NC(=O)CC(c4ccccc4)c4ccccc4)c3)=NO2)C[C@H]1C(N)=O (stereo partly specified)	2.26%
COCCCNC(=O)c1cc(=O)n(Cc2ccc(Cl)cc2)c2ccccc12	6.81%
CCCCCc1cc(=O)oc2c(C(CCN(CC)CC)c3cc(OC)c(OC)c(OC)c3)c(OC)cc(OC)c12 (stereo unspecified)	9.43%
CCCCCc1cc(=O)oc2c(C(CCN3CCCCC3)c3ccc(OC)cc3)c(OC)cc(OC)c12 (stereo unspecified)	18.7%
CCCCCc1cc(=O)oc2c(C(CCN3CCN(c4ccccc4)CC3)c3ccc(N(C)C)cc3)c(OC)cc(OC)c12 (stereo unspecified)	-11.8%
CCCCCc1cc(=O)oc2c(C(CCN3CCCC(C)C3)c3ccc(OC)cc3)c(OC)cc(OC)c12 (stereo unspecified)	8.01%
CCCCCc1cc(=O)oc2c(C(CCN3CCCC(C)C3)c3ccc4c(c3)OCO4)c(OC)cc(OC)c12 (stereo unspecified)	16.4%
CCCCCc1cc(=O)oc2c(C(CCN(CC)CC)c3ccc(OC)cc3)c(OC)cc(OC)c12 (stereo unspecified)	5.11%
Nc1nnc(SCC(=O)NCCNC(=O)CSc2nnc(N)s2)s1	-11.3%
Cc1noc(-c2ccc(Cl)cc2)c1C(=O)O/N=C(\N)c1ccc(C(C)(C)C)cc1	12.5%
O=C(CN1CCCCC1)N=Nc1c(O)[nH]c2ccccc12	-8.88%
Cc1ccc(-c2nnc(N3CCCCC3)c3ccccc23)cc1S(=O)(=O)N(C)C	-3.68%
CS(=O)(=O)Oc1ccc2c(c1)O/C(=C\c1cccc([N+](=O)[O-])c1)C2=O	7.03%
CS(=O)(=O)c1ccc(S(=O)CC(=O)OCc2ccccc2)c([N+](=O)[O-])c1 (stereo unspecified)	11.4%
COc1ccccc1OCCOC(=O)Nc1ccccc1	-11.2%

SMILES	inhibition
O=C1/C(=C\c2ccc(O)c(O)c2)C(c2ccccc2)=NN1c1ccccc1	23.5%
COc1cc(/C=C2/C(=O)N(c3ccc(C(=O)O)cc3)N=C2C)cc(OC)c1O	13.2%
COc1cc(/C=C2/C(=O)N(c3ccc(Br)cc3)N=C2C)cc(OC)c1OC	3.78%
COc1cc(/C=C2\C(=O)N(c3ccc(NC(C)=O)cc3)N=C2c2ccccc2)ccc1O	12.5%
CCOC(=O)C1CCC(CN(Cc2ccccc2)S(=O)(=O)c2ccc([N+](=O)[O-])cc2)CC1 (stereo unspecified)	6.67%
CCOC(=O)c1ccc(COc2ccc(C(C)C)cc2)o1	-6.49%
COc1ccccc1C=NN1C(=O)CSC1=S	1.86%
O=C1CSC(=S)N1/N=C/c1ccc(O)c(O)c1O	-1.09%
CCOc1cccc(/C=N/N2C(C)CCCC2C)c1O (stereo unspecified)	-10.1%
O=C1CSC(=S)N1N=Cc1cccc2ccccc12	13.2%
CCOc1cccc(/C=N/N=C/c2cccc(OCC)c2O)c1O	-10.6%
Cc1ccccc1/C=N/N1C(=O)CSC1=S	-0.54%
CC(=O)O[C@H]1[C@H](O)[C@H](Oc2c(O)c(C)c3c4c2[C@@H](C)CC[C@@H]4[C@@H](C)C[C@H]3C=C(C)C)O[C@@H](C)[C@H]1O	4.02%
COc1ccc(-c2nc3ccccc3c(=O)n2CC(C)C)cc1	-17.7%
CCN1C(=NCCCOC(C)C)N[C@@H](CCc2ccccc2)[C@H](C(=O)NCCCOC(C)C)[C@H]1C	7.63%
COc1ccc(OC)c(C(=O)N(C)C2CCCN(Cc3ccccc3F)C2)c1 (stereo unspecified)	2.52%
COC(=O)C1=C(c2c(C)noc2C)C[C@@H]2CC[C@H]1N2C(=O)NCCCOC(C)C	-1.03%
COC(=O)C1CCN(C(=O)/C=C/c2ccc(OC)cc2)CC1	1.45%
CCOc1ccccc1OCCCC(=O)ON=C(N)c1ccccc1	-17.2%
COc1ccc(-c2c(NC(=O)c3ccco3)oc3ccccc3c2=O)cc1OC	9.22%
CCOc1ccccc1OCCNC1CCCC1	-3.47%
CCOc1ccccc1C(=S)NC1CCCCC1	-0.78%
CC(C)C[C@@H]1CN=C(N)N1C[C@@H]1CCCN1C[C@@H](C(C)C)N1C[C@@H](Cc2ccccc2)N(CCCC2CCCC2)C1=N	0.6%

SMILES	inhibition
CCOc1ccc(S(=O)(=O)Nc2ccc(C(=O)NCC(C)(C)N3CCOCC3)cc2)cc1	-9.51%
O=C(O)c1cc(S(=O)(=O)Nc2ccccc2C(=O)O)ccc1O	-2.33%
O=C(O)c1cc(S(=O)(=O)O)ccc1O	-4.88%
O=C(NNC(=O)c1cc(-c2cccc(Br)c2)nc2ccccc12)c1csc(N2CCOCC2)n1	-7.9%
Oc1ccc(Br)cc1/C=N/Nc1ncc(-c2ccccc2)cn1	-1.12%
COc1cc([N+](=O)[O-])cc(/C=N/NC(=O)c2cncc(Br)c2)c1O	-13.3%
COc1cc(/C=N/NC(=O)c2ccc(C)nc2)cc([N+](=O)[O-])c1O	-21.2%
Cc1cc(C)nc(N/N=C/c2cc(Br)ccc2O)n1	8.15%
COc1cc([N+](=O)[O-])cc(/C=N/NC(=O)c2cccnc2)c1O	-13.7%
O=C(N/N=C/c1cc2c(cc1Cl)OCO2)c1ccncc1	-1.41%
COc1cc([N+](=O)[O-])cc(/C=N/NC(=O)c2ccc(NC(=O)c3ccc(C)cc3)cc2)c1O	-0.59%
O=C(N/N=C/c1ccncc1)c1ccncc1	0.03%
Cc1ccc([N+](=O)[O-])cc1S(=O)(=O)Nc1ccc(OCC(=O)N2CCOCC2)cc1	-6.07%
COC(=O)c1ccccc1S(=O)(=O)NC(=O)c1ccccc1	-2.87%
CCOC(=O)C1CCN(CCC(=O)Nc2ccc(Br)cc2)CC1	-10.6%
CC(Sc1nnc2ccccn12)C(N)=O (stereo unspecified)	7.97%
Cc1ccc(S(=O)(=O)Nc2ccccc2C(=O)N2CCCCC2)cc1	-16.7%
COc1ccc(C(=O)Nc2cccc(C)n2)cc1S(=O)(=O)N1CCCc2ccccc21	8.43%
CC(C)(C)OC(=O)N1C[C@H](O)C[C@H]1C(=O)OCC(=O)c1ccc([N+](=O)[O-])cc1	9.24%
CN(CC(=O)Nc1ccc(Cl)c(S(=O)(=O)N2CCOCC2)c1)C(=O)c1cccs1	-3.85%
Cc1cnc(C)c(N2CCN(Cc3cn(C)nc3-c3cccc(Cl)c3)CC2)n1	-9.06%
COC(=O)C(C(=O)OC)[C@@H]1C=C[C@H](C[N+](=O)[O-])N(C(C)=O)C1	-12.3%
